# Assay results from PubChem BioAssay.
# Inconclusive results are not listed. The source made the active and inactive calls. Unless noted, no stated cut-off is given here; in the data, active means fluorescence slope change above about 50%; inconclusive means mostly about 31% to 49%; inactive means weaker than that.
# Experiments:
# [1] = circadian clock period modulators, cell-based, LOPAC library, luminescence reporter (AID 2774; call rule not given here;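 further: values are relative to mean of DMSO wells on each plate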); conditions: circadian reporter cells, at 7 µM, actives lie on both sides
# [2] = biological target: ATP-dependent translocase ABCB1 (Homo sapiens) (UniProt P08183); assay: MDR1 (ABCB1) efflux transporter inhibition, cell-based (AID 377); conditions: MDR1-expressing cells, fluorescent substrate accumulation slope; stronger effect = higher value; concentration not given here
# ATP-dependent translocase ABCB1 (Homo sapiens), sequence (P08183 whole entry, looked up): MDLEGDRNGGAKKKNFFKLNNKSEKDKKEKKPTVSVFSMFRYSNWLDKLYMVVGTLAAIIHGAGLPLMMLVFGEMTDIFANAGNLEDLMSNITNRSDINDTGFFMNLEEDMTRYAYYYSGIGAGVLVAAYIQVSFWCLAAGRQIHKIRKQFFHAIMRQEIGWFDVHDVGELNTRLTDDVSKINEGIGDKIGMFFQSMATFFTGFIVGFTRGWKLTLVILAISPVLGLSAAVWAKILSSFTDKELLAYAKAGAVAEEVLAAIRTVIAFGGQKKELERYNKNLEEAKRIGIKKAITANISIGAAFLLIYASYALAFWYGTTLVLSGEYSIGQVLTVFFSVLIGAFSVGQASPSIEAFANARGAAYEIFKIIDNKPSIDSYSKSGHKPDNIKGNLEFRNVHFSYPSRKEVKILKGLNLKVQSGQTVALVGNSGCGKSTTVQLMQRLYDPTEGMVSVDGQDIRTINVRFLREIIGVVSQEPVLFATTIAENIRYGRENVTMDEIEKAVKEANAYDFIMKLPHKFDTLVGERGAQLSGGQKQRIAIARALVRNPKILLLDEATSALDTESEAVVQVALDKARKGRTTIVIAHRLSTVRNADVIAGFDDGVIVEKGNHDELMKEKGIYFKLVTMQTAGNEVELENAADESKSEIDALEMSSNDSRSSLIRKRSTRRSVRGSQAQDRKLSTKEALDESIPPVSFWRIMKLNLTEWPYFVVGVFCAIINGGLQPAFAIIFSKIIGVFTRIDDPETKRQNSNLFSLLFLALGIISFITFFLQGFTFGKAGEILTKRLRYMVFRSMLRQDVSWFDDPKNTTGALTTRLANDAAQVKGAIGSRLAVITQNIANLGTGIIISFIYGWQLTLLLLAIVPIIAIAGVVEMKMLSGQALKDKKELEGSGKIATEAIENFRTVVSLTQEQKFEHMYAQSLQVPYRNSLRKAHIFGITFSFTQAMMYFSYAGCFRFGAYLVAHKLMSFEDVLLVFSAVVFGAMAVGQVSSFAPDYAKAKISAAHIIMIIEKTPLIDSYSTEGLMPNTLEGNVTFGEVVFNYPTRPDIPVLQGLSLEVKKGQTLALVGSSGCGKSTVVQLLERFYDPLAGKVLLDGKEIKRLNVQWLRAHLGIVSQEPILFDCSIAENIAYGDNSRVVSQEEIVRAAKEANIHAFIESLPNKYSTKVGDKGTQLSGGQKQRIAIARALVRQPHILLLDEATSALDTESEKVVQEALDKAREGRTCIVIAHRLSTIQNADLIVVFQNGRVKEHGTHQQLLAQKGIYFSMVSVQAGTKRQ
# [3] = hESC survival regulators, cell-based (AID 493140; call rule not given here;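 further: cells exposed to compounds for four days before counting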); conditions: human embryonic stem cell survival screen; stronger effect = higher value
# [4] = liver-stage malaria parasite growth inhibition, primary screen, cell-based, HepG2, luciferase luminescence, HepG2 viability (AID 624349; in the data active means parasite load remaining mostly below about 12%, no sharp cut-off; inactive means mostly above about 10%;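 further: 100% = mean of DMSO negative control wells on the same plate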); conditions: P. berghei liver stage in HepG2, luciferase luminescence, concentration not given here; parasite load remaining: stronger effect = lower value; viability: measured here: HepG2 viability without parasites
# [5] = tested on: Hepatitis C virus NS3 helicase; assay: HCV NS3 helicase inhibitors, primary screen, biochemical, fluorescence polarization, LOPAC1280 library (AID 687035; in the data active means inhibition above about 37%); conditions: Purified HCV NS3 helicase, Cy5-dT15 ssDNA binding fluorescence polarization; stronger effect = higher value; concentration not given here
# [6] = Cy5 fluorescence quenching or enhancement artefacts, artefact control for HCV NS3 helicase inhibitor project, biochemical, LOPAC1280 (AID 687037; call rule not given here); conditions: Cy5-DNA-NS3h complex fluorescence interference counterscreen
structure (smiles),measurement,setting,value
COc1cc(C[C@@H](C)N)c(OC)cc1I,period change,[1],-0.225 h (inactive)
NCC1OC(OC2C(N)CC(N)C(O)C2O)C(N)C(O)C1O (centres undefined),fluorescence slope change,[2],14.1% (inactive)
COc1cc2c(cc1O)C1Cc3ccc(OC)c(O)c3CN1CC2 (centres undefined),fluorescence slope change,[2],144% (active)
same,survival,[3],1.58 (inactive)
same,parasite load remaining,[4],63.3% (inactive)
same,viability,[4],69.6%
C#C[C@]1(O)CCC2C3CCC4=CC(=O)CC[C@]4(C)C3CC[C@@]21C (some centres undefined),fluorescence slope change,[2],63.9% (active)
same,survival,[3],10.7 (inactive)
same,parasite load remaining,[4],97.8% (inactive)
same,viability,[4],86.3%
C[C@H]1O[C@@H](OC2CC[C@]3(C=O)[C@H]4CC[C@]5(C)[C@@H](C6=CC(=O)OC6)CC[C@@]5(O)[C@@H]4CC[C@]3(O)C2)C[C@H](O)[C@@H]1O (some centres undefined),survival,[3],1.42 (inactive)
CN1[C@@H](C[C@@H](O)c2ccccc2)CCC[C@H]1C[C@H](O)c1ccccc1,fluorescence slope change,[2],85.7% (active)
COC(C)C(O)(C(=O)OCC1=CCN2CC[C@H](O)[C@@H]12)C(C)C (some centres undefined),fluorescence slope change,[2],29% (inactive)
same,survival,[3],1.33 (inactive)
CCN(CC)C(=O)N[C@@H]1CC2c3cccc4[nH]cc(c34)CC2N(C)C1 (some centres undefined),survival,[3],2.5 (inactive)
CC(C)C(C(=O)OC(C#N)c1cccc(Oc2ccccc2)c1)c1ccc(Cl)cc1 (centres undefined),survival,[3],79 (inactive)
CN(CC(=O)O)/C(N)=N/P(=O)(O)O,fluorescence slope change,[2],63.4% (active)
CCN1C[C@]2(C)CC[C@H](O)C34C5C[C@H]6C(O)C5[C@](O)(C[C@@H]6OC)C(CC32)[C@@H]14 (some centres undefined),fluorescence slope change,[2],-10.1% (inactive)
same,survival,[3],6.75 (inactive)
C=C[C@@H]1CN2CCC1C[C@@H]2[C@@H](O)c1ccnc2ccccc12 (some centres undefined),fluorescence slope change,[2],13.4% (inactive)
COc1cc(C(=O)OC2CC3CCC(C2)N3C)ccc1O (centres undefined),fluorescence slope change,[2],5.8% (inactive)
same,survival,[3],1.67 (inactive)
CC(=O)OC(C)C(C)C(=O)OC[C@]12C(C)[C@H]3O[C@@H]1C[C@]1(C)C(=CCC4[C@@]5(C)CCC(OC6O[C@H](C(=O)O)[C@H](O[C@H]7O[C@@H](CO)[C@@H](O)[C@@H](O)[C@@H]7O)[C@H](O)[C@H]6O[C@@H]6OO[C@@H](O)[C@H](O)[C@@H]6O)[C@](C)(CO)C5CC[C@]41C)[C@@H]2CC3(C)C (some centres undefined),survival,[3],2.17 (inactive)
CCC1C2CC3[C@@H]4N(C)c5ccccc5[C@]45CC(C2[C@H]5O)N3[C@@H]1O (some centres undefined),fluorescence slope change,[2],67.5% (active)
same,survival,[3],5.33 (inactive)
same,parasite load remaining,[4],65.3% (inactive)
same,viability,[4],70.7%
CN1CCC2=C[C@@H](O)C3OC(=O)c4cc5c(cc4C3[C@H]21)OCO5 (some centres undefined),fluorescence slope change,[2],1.8% (inactive)
same,survival,[3],6.42 (inactive)
C=C1C2C[C@@]3(C4CC5C6(C3C[C@@H]2O)[C@@H](O)CC[C@@]5(C)CN(CC)[C@H]46)[C@@H]1O (some centres undefined),fluorescence slope change,[2],24.6% (inactive)
same,survival,[3],5.92 (inactive)
C=C(C)[C@@H]1[C@H]2OC(=O)[C@@H]1[C@]1(O)C[C@H]3O[C@]34C(=O)OC2[C@]14C (some centres undefined),fluorescence slope change,[2],18.3% (inactive)
same,survival,[3],4 (inactive)
CCN1C[C@]2(COC)CC[C@H](O)[C@@]34C5C[C@H]6C(OC)C5[C@](O)(C[C@H]6OC)C(O)(C(OC)C23)[C@@H]14 (some centres undefined),fluorescence slope change,[2],-9.9% (inactive)
same,survival,[3],4 (inactive)
CC(=O)O[C@@H]1CC(O[C@@H]2C(C)OC(O[C@@H]3C(C)OC(OC4CCC5(C)C(CCC6C5CC(O)C5(C)C(C7=CC(=O)OC7)CCC65O)C4)C[C@H]3O)C[C@H]2O)OC(C)[C@H]1OC1OC(CO)[C@@H](O)[C@@H](O)[C@@H]1O (some centres undefined),fluorescence slope change,[2],3% (inactive)
CCC(C)C1OC2(C=CC1C)CC1CC(CC=C(C)C(OC3CC(OC)C(OC4CC(OC)C(O)C(C)O4)C(C)O3)C(C)C=CC=C3COC4C(O)C(C)=CC(C(=O)O1)C34O)O2 (centres undefined),survival,[3],3.5 (inactive)
CC[C@H](CO)NC(=O)[C@@H]1C=C2c3cccc4[nH]cc(c34)C[C@H]2N(C)C1,fluorescence slope change,[2],0.6% (inactive)
same,parasite load remaining,[4],67.8% (inactive)
same,viability,[4],73.1%
CCOC(=O)NC1=C(N2CC2)C(=O)C(NC(=O)OCC)=C(N2CC2)C1=O,fluorescence slope change,[2],17.2% (inactive)
COc1cc(CC(C)N)c(OC)cc1I (centres undefined),period change,[1],-0.11 h (inactive)
same,inhibition,[5],-3% (inactive)
same,fluorescence ratio (interference),[6],1 (inactive)
O=P(O)(O)Cc1ccccc1,survival,[3],126 (inactive)
C=C(C(=O)OC1CC2[C@@H]3O[C@@H]3[C@@H](C1)N2C)c1ccccc1 (some centres undefined),fluorescence slope change,[2],4.6% (inactive)
CN1[C@@H]2CCC[C@H]1CC(=O)C2,fluorescence slope change,[2],53.5% (active)
C[C@@H]1CCC2[C@H](C)C3CC[C@@]4(O)[C@@H]5CC(=O)[C@H]6CC(=O)CC[C@]6(C)C5C[C@H]4[C@@H]3CN2C1 (some centres undefined),fluorescence slope change,[2],16.8% (inactive)
CN[C@@H]1CC2(C)OC([C@@H]1OC)n1c3ccccc3c3c4c(c5c6ccccc6n2c5c31)C(=O)NC4 (some centres undefined),survival,[3],0.333 (inactive)
C=C[C@]12CN(C)C3C4COC(CC41)[C@]1(C(=O)Nc4ccccc41)[C@@H]32 (some centres undefined),fluorescence slope change,[2],13.5% (inactive)
same,survival,[3],4 (inactive)
CC1OC(OC2/C=C/C=C/C=C/C=C/CC/C=C/C=C/[C@H](C)[C@@H](O)[C@@H](C)[C@H](C)OC(=O)CC(O)CC(O)CC(O)CCC(O)C(O)C[C@]3(O)CC(O)C(C(=O)O)C(C2)O3)C(O)C(N)C1O (some centres undefined),fluorescence slope change,[2],108% (active)
same,survival,[3],8.92 (inactive)
same,parasite load remaining,[4],78.6% (inactive)
same,viability,[4],74%
CN(C)Cc1c[nH]c2c(OCc3ccccc3)cccc12,fluorescence slope change,[2],61.1% (active)
CC[C@@H](C)C(=O)O[C@H]1[C@H](O)[C@H]2[C@@H](CN3C[C@@H](C)CC[C@H]3[C@@]2(C)O)C2C[C@]34O[C@@]5(O)[C@@H](OC(=O)C(C)(O)CC)CC[C@@]3(C)[C@@H]5[C@@H](OC(C)=O)[C@@H](OC(C)=O)[C@H]4[C@@]21O (some centres undefined),fluorescence slope change,[2],24.2% (inactive)
same,survival,[3],6.33 (inactive)
same,parasite load remaining,[4],72.4% (inactive)
same,viability,[4],77.1%
CCN1C[C@]2(COC)CC[C@H](OC)[C@]34C5C[C@@H]6[C@@H](OC)CC7(OCO[C@]7([C@H]13)[C@@H](O)C24)C5[C@H]6OC (some centres undefined),fluorescence slope change,[2],13% (inactive)
same,survival,[3],6.42 (inactive)
C[C@H](N)[C@@H](O)c1ccc(O)c(O)c1,fluorescence slope change,[2],17.7% (inactive)
CN1CCc2cc3c(c4c2C1Cc1ccccc1-4)OCO3 (centres undefined),fluorescence slope change,[2],11.3% (inactive)
CO[C@@H]1C=C2CCN(C)[C@@H]2C2c3cc4c(cc3C(=O)OC21)OCO4 (some centres undefined),fluorescence slope change,[2],12.6% (inactive)
same,survival,[3],4.75 (inactive)
NCCC(O)C(=O)NC1CC(N)C(OC2OC(CN)C(O)[C@H](O)[C@@H]2N)[C@H](OC2O[C@H](CO)[C@@H](O)[C@@H]2O)[C@@H]1O (some centres undefined),fluorescence slope change,[2],51.6% (active)
same,survival,[3],4.17 (inactive)
CN1C2CC(=O)CC1C(O)C2 (centres undefined),survival,[3],4.08 (inactive)
CCN(CC)C(=O)N[C@H]1C=C2c3cccc4[nH]cc(c34)C[C@H]2N(C)C1,fluorescence slope change,[2],136% (active)
same,period change,[1],0.33 h (inactive)
same,survival,[3],19.8 (inactive)
same,parasite load remaining,[4],92.5% (inactive)
same,viability,[4],87.9%
